Laboratory results: PubChem BioAssay AID504454 (NMMLSC, 2011)
The whole screen tested about 340,000 compounds, of which about 1,400 (0.41%) were called active. The sample holds actives, similar compounds and a random draw of the others, so the mix is not that of the screen.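 Rule for the calls: active = response above a set limit, near 3 SD of response in nonfluorescent compounds (cut at about 42% in these data); inactive = the rest.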

What follows are molecules tested against Beta-2 adrenergic receptor (Homo sapiens) (UniProt P07550) (assay: beta2AR agonists driving receptor internalization, primary screen, cell-based, FAP fluorogen, flow cytometry (AID 504454)). Conditions: Am2.2-beta2AR cells, active compounds read high, concentration not given here.
Chain of Beta-2 adrenergic receptor (Homo sapiens) (P07550 whole entry, looked up): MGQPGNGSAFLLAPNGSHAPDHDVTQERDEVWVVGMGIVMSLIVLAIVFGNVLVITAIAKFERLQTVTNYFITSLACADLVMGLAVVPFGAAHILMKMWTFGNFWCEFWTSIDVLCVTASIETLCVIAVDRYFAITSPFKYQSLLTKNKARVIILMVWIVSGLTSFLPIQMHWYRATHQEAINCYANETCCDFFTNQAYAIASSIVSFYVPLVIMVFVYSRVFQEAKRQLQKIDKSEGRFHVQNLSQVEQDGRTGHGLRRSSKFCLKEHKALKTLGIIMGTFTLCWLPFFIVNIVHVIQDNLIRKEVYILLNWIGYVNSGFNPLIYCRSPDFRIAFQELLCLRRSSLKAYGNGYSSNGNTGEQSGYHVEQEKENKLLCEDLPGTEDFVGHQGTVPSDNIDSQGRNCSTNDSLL

response, inactive:
CC(=O)Nc1ccc(Nc2c([N+](=O)[O-])cc(S(C)(=O)=O)cc2[N+](=O)[O-])cc1 2.64%
CCc1nc(N2CCN(C(C)=O)CC2)c2c3c(sc2n1)CCCC3 -8.93%
CCOC(=O)c1c(-c2ccccc2)oc2cc(Br)c(O)cc12 -5.83%
CSCCNC(=O)c1ccc2nc(Cc3ccccc3F)oc2c1 1.28%
Cc1cccc(C=CC(=O)c2ccc(Cl)cc2)c1 0.41%
O=C(CNC(=O)c1ccccc1F)OCC(=O)c1c[nH]c2ccccc12 10.7%
COc1ccc(C2CC(c3cccs3)Nc3nnnn32)cc1 (configuration not stated) 12.6%
CC(=O)Nc1ccc(NC(=O)C(C)OC(=O)c2ccccc2C(=O)c2ccc(Cl)c([N+](=O)[O-])c2)cc1 (configuration not stated) 20.8%
CCOC(=O)C1CCN(CC(=O)Nc2ccc(OC)c(S(=O)(=O)N3CCCCC3)c2)CC1 11.9%
O=C(COc1cccnc1[N+](=O)[O-])Nc1ccc(Cl)cc1F -3.75%
CS(=O)(=O)NCc1ccc(C(=O)NCc2ccccc2)cc1 -3.96%
Cc1ccc(NC(=O)COC(=O)C2C3CC4OC(=O)C2C4C3)cc1Cl (configuration not stated) 5.53%
CCCCN(CC)C(=O)C1CCCN(S(=O)(=O)c2cccc3nsnc23)C1 (configuration not stated) -4.41%
Cc1snc(SCc2c(F)cccc2Cl)c1C#N -7.91%
Cc1ccc(-c2nnc(SCC(=O)N/N=C/c3cccs3)n2-c2ccc(C)cc2)cc1 -11.9%
COc1ccc(-n2c(=O)[nH]c3cc(C(=O)NCCc4ccc(OC)c(OC)c4)ccc3c2=O)c(OC)c1 2.93%
CCOc1cc(C)c(S(=O)(=O)NCc2ccccn2)cc1C -7.14%
C#CCN1CC(C)/C(=N/O)CC1C (configuration not stated) -6.18%

response, active:
O=C1C(=O)N(CC2COc3ccccc3O2)c2ccccc21 (configuration not stated) 45.6%
CC1=C(C)CC(C(=O)NNC(=O)c2csc3c2CCC(C(C)(C)C)C3)C(C(=O)O)C1 (configuration not stated) 61%
O=C(NC1=CC(=O)c2ccccc2C1=O)c1ccccc1 84%
N#Cc1cccc(NC(=O)COC(=O)c2ccccc2C(=O)c2ccc(Cl)c([N+](=O)[O-])c2)c1 46.3%
